From PubChem BioAssay (NCI)
About 79,000 compounds went through this panel and 15% of them were active in at least one assay; those are over-represented in the sample as a whole. Activity calls are given as the source filed them. Cut-off read from the data, not from the text of the source: active = growth inhibition above about 70%; inactive = the rest.

How the values were obtained:
[1] = NCI Yeast Anticancer Drug Screen. Data for the rad52 strain (AID 147);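 note: 0% = growth of vehicle-treated control cultures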; conditions: S. cerevisiae rad52 mutant growth inhibition, active compounds read high
In short: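 DNA repair-defective yeast; compound exposure; growth scored against vehicle controls.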

[2] = NCI Yeast Anticancer Drug Screen. Data for the wt1 strain (AID 149);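 note: 0% = growth of vehicle-treated wt1 cultures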; conditions: S. cerevisiae wt1 strain (SPY 50644) growth inhibition, active compounds read high
In short: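 The wt1 strain was treated with compounds, and growth was compared with vehicle-treated cultures to give inhibition.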

[3] = NCI Yeast Anticancer Drug Screen. Data for the rad50EPP+ strain (AID 151);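 note: 0% = growth of vehicle-treated control cultures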; conditions: S. cerevisiae rad50 mutant strain, active compounds read high
In short: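 rad50EPP+ yeast treated with test compounds. Readout: growth vs vehicle control.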

[4] = NCI Yeast Anticancer Drug Screen. Data for the mgt1 strain (AID 153); conditions: S. cerevisiae mgt1 mutant growth inhibition, active compounds read high
In short: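 Growth inhibition relative to vehicle controls was scored for the mgt1 yeast strain after compound exposure.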

[5] = NCI Yeast Anticancer Drug Screen. Data for the rad50 strain (AID 155);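 note: 0% = growth of vehicle-only cultures of the same strain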; conditions: S. cerevisiae rad50 strain growth inhibition, active compounds read high
In short: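 Cells are treated with compound, grown, and their growth is then scored against vehicle-only cultures of the same repair-deficient yeast strain.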

[6] = NCI Yeast Anticancer Drug Screen. Data for the mec2-1 strain (AID 157); conditions: S. cerevisiae mec2-1 strain, active compounds read high
In short: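 Growth inhibition is read against vehicle-treated controls after compound exposure of the mec2-1 yeast strain, which is defective in DNA damage repair or cell cycle control.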

[7] = NCI Yeast Anticancer Drug Screen. Data for the sgs1 mgt1 strain (AID 161);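 note: 0% = growth of cultures given vehicle only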; conditions: S. cerevisiae sgs1 mgt1 strain, active compounds read high
In short: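 Compounds are added to genetically altered yeast, and growth is compared with cultures given vehicle alone to give percent inhibition.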

[8] = NCI Yeast Anticancer Drug Screen. Data for the CLN2oe strain (AID 163);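 note: 0% = growth of vehicle-only control cultures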; conditions: S. cerevisiae CLN2oe strain, active compounds read high
In short: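 Compound-treated yeast; growth vs vehicle ctrl = % inhibition. Genetically altered strain (cell-cycle control).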

[9] = NCI Yeast Anticancer Drug Screen. Data for the cln2 rad14 strain (AID 165);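 note: 0% = growth equal to vehicle treated cultures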; conditions: S. cerevisiae cln2 rad14 strain, active compounds read high
In short: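 Growth inhibition, relative to vehicle-treated controls, is the read-out. The test organism is a yeast strain with defined genetic alterations, cln2 rad14.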

[10] = NCI Yeast Anticancer Drug Screen. Data for the bub3 strain (AID 167); conditions: S. cerevisiae bub3 mutant strain, active compounds read high
In short: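 Part of a panel of yeast mutants defective in DNA damage repair or cell cycle regulation. Each strain is grown with compound, and inhibition is calculated relative to solvent-treated cultures.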

[11] = NCI Yeast Anticancer Drug Screen. Data for the wt2 strain (AID 169);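 note: 0% = growth of vehicle-treated yeast cultures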; conditions: S. cerevisiae wt2 strain growth inhibition, active compounds read high
In short: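 Compound exposure of yeast; growth compared with vehicle controls; inhibition reported.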

[12] = NCI Yeast Anticancer Drug Screen. Data for the mlh1 strain (AID 171);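 note: 0% = growth of vehicle-treated control cultures of the same strain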; conditions: S. cerevisiae mlh1 strain growth inhibition, active compounds read high
In short: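 Compounds are applied to a genetically altered yeast strain, and its growth is compared with that of vehicle-treated cultures to give percent inhibition.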

[13] = NCI Yeast Anticancer Drug Screen. Data for the sgs1 strain (AID 173);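 note: 0% = growth of vehicle-only control cultures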; conditions: S. cerevisiae sgs1 mutant, active compounds read high
In short: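 Compounds applied to genetically altered yeast; growth compared with vehicle-treated cultures to give % inhibition.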

[14] = NCI Yeast Anticancer Drug Screen. Data for the mlh1 rad18 strain (AID 175); conditions: S. cerevisiae mlh1 rad18 strain growth inhibition, active compounds read high
In short: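 Cells of a genetically altered yeast strain, deficient in DNA damage repair, were treated with compound. Their growth was then compared with that of vehicle-treated cultures to give inhibition.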

[15] = NCI Yeast Anticancer Drug Screen. Data for the rad18 strain (AID 177); conditions: S. cerevisiae rad18 mutant growth inhibition, active compounds read high
In short: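 Compounds are applied to a repair-deficient yeast strain, and growth is compared with that of vehicle-treated cultures to give percent inhibition.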

[16] = at 5.0 µM (retest, dose inferred, filed as 0.5)
[17] = at 50.0 µM (retest, dose inferred, filed as 5.0)

Measured: growth inhibition

NC(=S)N1N=C2c3ccccc3CC[C@@H]2[C@@H]1c1ccccc1
active: [1]; at 100.0 µM 77% | [4]; at 100.0 µM 88% | [5]; [17] 79% | [5]; at 50.0 µM 75.6% | [5]; at 100.0 µM 86% | [6]; [17] 77% | [6]; at 100.0 µM 73% | [7]; [17] 82% | [7]; at 50.0 µM 83% | [8]; at 100.0 µM 73% | [10]; [17] 86% | [10]; at 50.0 µM 77.1% | [10]; at 100.0 µM 90% | [11]; at 100.0 µM 86% | [12]; at 100.0 µM 88% | [13]; at 100.0 µM 89% | [14]; [17] 81% | [14]; at 50.0 µM 74.5%
inactive: [1]; at 1.2 µM -34% | [1]; at 3.7 µM -17% | [1]; at 11.0 µM -8% | [1]; at 33.0 µM 7% | [2]; at 1.2 µM 11% | [2]; at 3.7 µM 2% | [2]; at 11.0 µM 2% | [2]; at 33.0 µM 9% | [2]; at 100.0 µM 67% | [3]; at 1.2 µM -31% | [3]; at 3.7 µM -36% | [3]; at 11.0 µM -49% | [3]; at 33.0 µM -40% | [3]; at 100.0 µM -23% | [4]; at 1.2 µM -17% | [4]; at 3.7 µM -29% | [4]; at 11.0 µM -19% | [4]; at 33.0 µM 15% | [5]; at 1.2 µM -13% | [5]; at 3.7 µM -2% | [5]; [16] 35% | [5]; at 11.0 µM -1% | [5]; at 33.0 µM 15% | [6]; at 1.2 µM -10% | [6]; at 3.7 µM -13% | [6]; [16] -16% | [6]; at 11.0 µM -3% | [6]; at 33.0 µM 13% | [6]; at 50.0 µM 64.4% | [7]; [16] 8% | [8]; at 1.2 µM -28% | [8]; at 3.7 µM -27% | [8]; at 11.0 µM -25% | [8]; at 33.0 µM -10% | [9]; [16] -4% | [9]; [17] 55% | [9]; at 50.0 µM 67.2% | [10]; at 1.2 µM -4% | [10]; at 3.7 µM 11% | [10]; [16] 27% | [10]; at 11.0 µM -4% | [10]; at 33.0 µM 34% | [11]; at 1.2 µM -17% | [11]; at 3.7 µM -5% | [11]; at 11.0 µM -2% | [11]; at 33.0 µM 25% | [12]; at 1.2 µM -31% | [12]; at 3.7 µM -25% | [12]; at 11.0 µM -8% | [12]; at 33.0 µM 23% | [13]; at 1.2 µM 6% | [13]; at 3.7 µM 13% | [13]; at 11.0 µM 27% | [13]; at 33.0 µM 68% | [14]; [16] -15% | [15]; at 1.2 µM -25% | [15]; at 3.7 µM -21% | [15]; at 11.0 µM -11% | [15]; at 33.0 µM 14% | [15]; at 100.0 µM 66%

O=C(NNc1ccccc1)C(CCCCNS(=O)(=O)Cc1ccccc1)NS(=O)(=O)Cc1ccccc1 (stereo unspecified)
inactive: [1]; at 1.2 µM 3% | [1]; at 3.7 µM 9% | [1]; at 11.0 µM 29% | [1]; at 33.0 µM 46% | [2]; at 1.2 µM 4% | [2]; at 3.7 µM 9% | [2]; at 11.0 µM 26% | [2]; at 33.0 µM 44% | [2]; at 100.0 µM 54% | [3]; at 1.2 µM 3% | [3]; at 3.7 µM 10% | [3]; at 11.0 µM 25% | [3]; at 33.0 µM 55% | [3]; at 100.0 µM 68% | [4]; at 1.2 µM 0% | [4]; at 3.7 µM 11% | [4]; at 11.0 µM 13% | [4]; at 33.0 µM 18% | [4]; at 100.0 µM 18% | [5]; at 1.2 µM 5% | [5]; at 3.7 µM 10% | [5]; [16] 18% | [5]; at 11.0 µM 36% | [5]; at 33.0 µM 56% | [5]; [17] 53% | [5]; at 50.0 µM 51.2% | [6]; at 1.2 µM -2% | [6]; at 3.7 µM 8% | [6]; [16] 5% | [6]; at 11.0 µM 25% | [6]; at 33.0 µM 48% | [6]; [17] 34% | [6]; at 50.0 µM 26.4% | [6]; at 100.0 µM 39% | [7]; [16] 10% | [7]; [17] 54% | [7]; at 50.0 µM 51.5% | [8]; at 1.2 µM 1% | [8]; at 3.7 µM 6% | [8]; at 11.0 µM 31% | [8]; at 33.0 µM 51% | [8]; at 100.0 µM 44% | [9]; [16] 5% | [9]; [17] 46% | [9]; at 50.0 µM 14.8% | [10]; at 1.2 µM 1% | [10]; at 3.7 µM 3% | [10]; [16] 11% | [10]; at 11.0 µM 44% | [10]; at 50.0 µM 53.6% | [10]; at 100.0 µM 47% | [11]; at 1.2 µM 2% | [11]; at 3.7 µM 6% | [11]; at 11.0 µM 22% | [11]; at 33.0 µM 28% | [11]; at 100.0 µM 51% | [12]; at 1.2 µM 1% | [12]; at 3.7 µM 1% | [12]; at 11.0 µM 11% | [12]; at 33.0 µM 32% | [12]; at 100.0 µM 44% | [13]; at 1.2 µM 2% | [13]; at 3.7 µM 7% | [13]; at 11.0 µM 25% | [13]; at 33.0 µM 42% | [13]; at 100.0 µM 68% | [14]; [16] 14% | [14]; [17] 56% | [15]; at 1.2 µM 2% | [15]; at 3.7 µM 19% | [15]; at 11.0 µM 62% | [15]; at 100.0 µM 50%
active: [1]; at 100.0 µM 72% | [5]; at 100.0 µM 85% | [10]; at 33.0 µM 87% | [10]; [17] 86% | [14]; at 50.0 µM 75.2% | [15]; at 33.0 µM 90%
